Measured values from PubChem BioAssay (EPA / NIEHS).
Activity calls are given as the source filed them. How the source made its calls: active means hit-call score of the fitted dose curve at least 0.9, where 1 is the maximum; inactive means score below 0.9.

These molecules were tested on CYP3A5 (gene 1577) (assay: LTEA_HepaRG_CYP3A5: Life Technologies and Expression Analysis (LTEA) Assay for CYP3A5 using HepaRG (AID 2283493)). Conditions: mRNA level, 48 h; actives raise or lower the signal.
Procedure: LTEA_HepaRG is a cell based, multiplexed-readout assay that uses HepaRG, a human liver cell line, with measurements taken at 48 hours after chemical dosing on a 96-well plate.LTEA_HepaRG_CYP3A5 is one of 102 assay component(s) measured in the LTEA HepaRG cell culture assay. It is a marker of NR mediated metabolism.Data from the assay component LTEA_HepaRG_CYP3A5 was analyzed into 1 endpoint. This assay endpoint, LTEA_HepaRG_CYP3A5, was analyzed with bidirectional fitting relative to DMSO as the negative control and baseline of activity. Using a type of inducible reporter, measures of mRNA induction for gain or loss-of-signal activity can be used to understand regulation of transcription factor activity. To generalize the intended target to other relatable targets, this assay endpoint is annotated to the cyp intended target family, where the subfamily is xenobiotic metabolism.
A total of 1060 chemcials from the ToxCast library were tested in eight-point concentration-response experiments. Cell culture and cytotoxicity assays were conducted at Thermo Fisher Scientific's Custom Services facility (Madison, WI). A single lot of human HepaRG cells (Thermo Fisher Scientific, Frederick, MD) was used for the cell culture experiments. 96-well format collagen type I coated plates of human HepaRG cells were prepared using established methods. Briefly, cryopreserved HepaRG cells were thawed, plated at a density of approximately 100,000 cells/well in HepaRG Thaw, Plate, and General Purpose media (HPRG770, Thermo Fisher Scientific), and incubated for 48 hours. 0.5% DMSO was selected as vehicle control to balance the requisite need of DMSO in HepaRG cultures to maintain differentiation (for example, baseline metabolism, proportions of hepatocytes vs. cholangiocytes), while enabling further hepatic receptor pathway activation (for example, PXR and CAR) in response to chemical exposure. 48 hours after plating, the culture medium was replaced with HepaRG Serum-Free Incudtion Media. Cells were exposed to each test chemical in duplicate and maintained in CO2 incubators for another 48 hours. Chemical plates were thawed to room temperature and 200x concentrations of treatment groups were prepared. 8-point conentration-reponse curves were made with the highest exposure at 100 uM, followed by half-log dilutions, all in 0.5% DMSO. Each test plate contained variouse controls, induction positive controls (1mM phenobarbital), cytotoxicity positive controls ([…] aflatoxin B1), vehicle controls (0.5% DMSO), and total lysis controls (0.5% DMSO). Cell morphology images were taken using an Essen IncuCyte FLR automated microscope, with six 96-well plates imaged in about 24 minutes. Images were captured and exported and JPEG files. Spent culture media was transfered to black-well plates for the LDH assay, and remaining media was sorted at -80 C for later use. Cells were treated with RLT buffer and frozen until shipped for gene expression analysis. Total RNA was isolated from the cell suspension in 75 uL of Buffer RLT (Qiagen, Germantown, MD 20874) by Quintiles/Expression Analysis (Durham, NC) using a custom isolation procedure. Total RNA from each plate well was transferred to a preamplification plate. Fluidigm's 96.96 Dynamic ArrayTM (Fluidigm, Amsterdam, the Netherlands) technology was used for gene expression analyses by quantitative reverse transcription polymerase chain reaction (qRT-PCR, performed by Quintiles/Expression Analysis, Durham, NC)89. Standard TaqManTM Assays (Applied Biosystems/ThermoFisher Scientific, Foster City, CA) were used to assess the expression of 93 genes selected based on their selectivity and sensitivity to important hepatic receptors known to be modulated by environmental chemicals; importance in human hepatocyte functionality; and hepatotoxicity. […]

**Q.** For `Nc1ccn([C@@H]2O[C@H](CO)[C@@H](O)[C@@H]2O)c(=O)n1`, which outcome is on record?
**A.** inactive

**Q.** With `O=c1[nH]cnc2c1ncn2[C@H]1CC[C@@H](CO)O1` as the molecule, how does the outcome read?
**A.** inactive

**Q.** With `CCCCCOC(C)=O` as the molecule, how does the outcome read?
**A.** inactive

**Q.** With `c1ccc2ncccc2c1` as the molecule, how does the outcome read?
**A.** inactive

**Q.** `C[C@@H](Oc1ccc(CNC(=O)c2cccnc2Oc2ccc3c(c2)OCO3)c(F)c1)C(=O)O` was tested. Which outcome did it give?
**A.** inactive

**Q.** For `CC1(C)C(=O)N(Cl)C(=O)N1Cl`, which outcome is on record?
**A.** inactive

**Q.** For `CCCOc1ccc(S(=O)(=O)N2CCN(CC)CC2)cc1-c1nc2c(CC)n(Cc3ccccn3)nc2c(=O)[nH]1`, which outcome is on record?
**A.** inactive

**Q.** Which outcome does the source give for `c1ccc2cc3ccccc3cc2c1` here?
**A.** inactive

**Q.** With `CC(=O)c1ccccc1` as the molecule, how does the outcome read?
**A.** inactive

**Q.** Which AC50 does the source give for `Cc1nccn1-c1ccc(Sc2cccc(C3(C(N)=O)CCOCC3)c2)cc1` here?
**A.** 19.5 µM (active)

**Q.** With `CCCCCCCCCCCCCCO` as the molecule, how does the outcome read?
**A.** inactive

**Q.** Which outcome does the source give for `CCc1ccc(O)c(C(C)(C)C)c1` here?
**A.** inactive

**Q.** Which outcome does the source give for `CCOC(N)=O` here?
**A.** inactive

**Q.** How did the AC50 turn out when `c1ccc(C(O[C@@H]2CCCN(CCc3ccc4c(c3)OCO4)C2)c2ccccc2)cc1` was run?
**A.** 81.9 µM (active)

**Q.** For `O=C(O)c1cccc(C[C@@H]2COc3ccc(OCc4nc5cc(F)ccc5s4)cc3[C@@H]2O)c1`, which outcome is on record?
**A.** inactive

**Q.** `NC(=O)N1c2ccccc2C=Cc2ccccc21` was tested. Which outcome did it give?
**A.** inactive

**Q.** For `CCCc1ccccc1`, which outcome is on record?
**A.** inactive

**Q.** For `OC[C@H]1O[C@@](CO)(O[C@H]2O[C@H](CO)[C@@H](O)[C@H](O)[C@H]2O)[C@@H](O)[C@@H]1O`, which outcome is on record?
**A.** inactive

**Q.** `O=C(O)c1ccc2c(c1)nc(C(=O)NC1CCN(C3CC3)CC1)n2Cc1cc(-c2ccc(Cl)s2)on1` was tested. Which outcome did it give?
**A.** inactive

**Q.** How did the AC50 turn out when `C=CCc1cc(S(=O)(=O)c2ccc(O)c(CC=C)c2)ccc1O` was run?
**A.** 9.92 µM (active)

**Q.** For `CC[C@H](C)C(=O)O[C@H]1C[C@H](O)C=C2C=C[C@H](C)[C@H](CC[C@@H](O)C[C@@H](O)CC(=O)O)[C@H]21`, which outcome is on record?
**A.** inactive

**Q.** How did the outcome turn out when `O=S(=O)(O)c1ccc(N=Nc2c(O)ccc3cc(S(=O)(=O)O)ccc23)cc1` was run?
**A.** inactive

**Q.** How did the outcome turn out when `O=C(O)c1cccc(C(=O)O)c1` was run?
**A.** inactive

**Q.** How did the outcome turn out when `OCCNCCO` was run?
**A.** inactive

**Q.** For `O=C(NO)C1(NS(=O)(=O)c2ccc(Oc3ccc(F)cc3)cc2)CCOCC1`, which outcome is on record?
**A.** inactive

**Q.** With `COS(C)(=O)=O` as the molecule, how does the outcome read?
**A.** inactive

**Q.** How did the AC50 turn out when `c1ccc2c(c1)-c1cccc3c1c-2cc1ccccc13` was run?
**A.** 5.37 µM (active)

**Q.** How did the outcome turn out when `CCCCC(CC)C(=O)OCCOCCOCCOC(=O)C(CC)CCCC` (stereo not given) was run?
**A.** inactive

**Q.** Which outcome does the source give for `OC(CCl)CCl` here?
**A.** inactive

**Q.** With `CCCCOC(=O)c1ccccc1` as the molecule, how does the outcome read?
**A.** inactive

**Q.** Which outcome does the source give for `C[C@]12C=CC(=O)C=C1CC[C@H]1[C@@H]3C[C@@H](O)[C@](O)(C(=O)CO)[C@@]3(C)C[C@H](O)[C@@]12F` here?
**A.** inactive

**Q.** How did the outcome turn out when `CCCCCCCCCCCCCCCCOS(=O)(=O)O` was run?
**A.** inactive

**Q.** With `OCCOCCOCCO` as the molecule, how does the outcome read?
**A.** inactive

**Q.** How did the outcome turn out when `O=S1(=O)CCCO1` was run?
**A.** inactive

**Q.** How did the outcome turn out when `Cc1nc(-c2ccccn2)ncc1C(=O)Nn1cc(C)c2cc(F)ccc21` was run?
**A.** inactive

**Q.** For `CCOc1ccc2[nH]cc(C(=O)NCc3ccccc3)c(=O)c2n1`, which outcome is on record?
**A.** inactive

**Q.** `Cn1c(=O)c2[nH]cnc2n(C)c1=O` was tested. Which outcome did it give?
**A.** inactive

**Q.** Which outcome does the source give for `CCCCCCCC/C=C\CCCCCCCC(=O)OC[C@@H](O)[C@H]1OC[C@H](O)[C@H]1O` here?
**A.** inactive

**Q.** For `COc1cc(C(C)C)c2c(c1)S(=O)(=O)N(COc1cc(=O)n3cccc(OCCN4CCCCC4)c3n1)C2=O`, which AC50 is on record?
**A.** 20.9 µM (active)

**Q.** Which outcome does the source give for `OCC(CO)(CO)CO` here?
**A.** inactive
